In PubChem BioAssay one finds composite z-score and z-score data, which are given here for five compounds.

Test [1] in a line: compounds binding Alexa647 anti-His antibody – biochemical, small-molecule microarray, 635 nm fluorescence, artefact control for SMM control protein annotation, primary screen (AID 1128).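 Further: score merges feature fluorescence with signal-to-noise for each printed compound spot.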 To be noted: higher = more signal.
The test system of test [2] is Human papillomavirus type 1a E7 protein (residues 1-88). In words: HPV1a E7 small-molecule binders, primary screen, biochemical, small-molecule microarray, residues 1-88, 635 nm (AID 1129). To be noted: small-molecule microarray binding, fluorescence 635 nm; higher = more signal.
In test [3] the target is Focal adhesion kinase 1 (Homo sapiens) (UniProt Q05397). In words: PTK2 protein binding on printed compound slides – biochemical, small-molecule microarray, 635/667 nm fluorescence, BSA, DTT, primary screen (AID 1130).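 Further: composite of spot emission at 667 nm and signal to noise over triplicate slides.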 To be noted: 635 nm fluorescence, higher = more signal.
Chain of Focal adhesion kinase 1 (Homo sapiens) (Q05397 whole entry, looked up): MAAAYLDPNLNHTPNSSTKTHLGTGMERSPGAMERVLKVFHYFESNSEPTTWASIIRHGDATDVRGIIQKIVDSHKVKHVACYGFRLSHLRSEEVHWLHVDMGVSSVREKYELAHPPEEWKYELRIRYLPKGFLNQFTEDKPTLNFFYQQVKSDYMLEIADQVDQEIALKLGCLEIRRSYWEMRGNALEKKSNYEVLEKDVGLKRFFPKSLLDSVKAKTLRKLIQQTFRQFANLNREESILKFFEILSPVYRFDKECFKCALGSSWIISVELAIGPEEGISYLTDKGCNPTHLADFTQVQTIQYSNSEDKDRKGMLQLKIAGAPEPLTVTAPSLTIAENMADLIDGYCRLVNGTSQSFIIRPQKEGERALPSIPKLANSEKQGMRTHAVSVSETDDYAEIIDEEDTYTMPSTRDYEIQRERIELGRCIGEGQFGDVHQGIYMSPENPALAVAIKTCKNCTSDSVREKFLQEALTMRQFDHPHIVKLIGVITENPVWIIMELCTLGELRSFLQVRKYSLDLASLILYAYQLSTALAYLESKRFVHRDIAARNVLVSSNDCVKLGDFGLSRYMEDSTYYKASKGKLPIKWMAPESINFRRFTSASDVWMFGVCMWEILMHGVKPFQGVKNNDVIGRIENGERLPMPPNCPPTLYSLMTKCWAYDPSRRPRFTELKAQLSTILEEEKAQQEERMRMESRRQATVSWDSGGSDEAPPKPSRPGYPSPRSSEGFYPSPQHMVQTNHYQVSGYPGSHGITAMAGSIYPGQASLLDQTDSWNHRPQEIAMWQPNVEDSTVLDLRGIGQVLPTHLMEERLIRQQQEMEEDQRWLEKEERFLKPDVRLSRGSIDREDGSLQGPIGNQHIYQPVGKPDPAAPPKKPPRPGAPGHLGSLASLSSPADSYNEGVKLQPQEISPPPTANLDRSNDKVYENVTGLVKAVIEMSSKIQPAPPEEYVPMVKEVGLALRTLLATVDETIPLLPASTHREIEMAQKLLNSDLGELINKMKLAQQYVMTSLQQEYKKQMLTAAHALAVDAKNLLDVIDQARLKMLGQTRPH
In test [4] the test system is Fibrinogen (Alexa647-labelled). The test can be described thus: Alexa647-fibrinogen binding to printed small molecules – biochemical, small-molecule microarray, 635/667 nm fluorescence, artefact control for SMM control-protein annotation, profiling panel (AID 1131).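 Further: z-score merges 667 nm fluorescence with per-spot signal-to-noise over triplicate slides.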 To be noted: fibrinogen-A647 binding fluorescence, higher = more signal.
Test [5] deals with Follistatin (Homo sapiens) (UniProt P19883). The test can be described thus: FST protein binding to printed compounds – biochemical, small-molecule microarray, 635/667 nm fluorescence, primary screen (AID 1132). To be noted: 635 nm fluorescence, higher = more signal.
Chain of Follistatin (Homo sapiens) (P19883 whole entry, looked up): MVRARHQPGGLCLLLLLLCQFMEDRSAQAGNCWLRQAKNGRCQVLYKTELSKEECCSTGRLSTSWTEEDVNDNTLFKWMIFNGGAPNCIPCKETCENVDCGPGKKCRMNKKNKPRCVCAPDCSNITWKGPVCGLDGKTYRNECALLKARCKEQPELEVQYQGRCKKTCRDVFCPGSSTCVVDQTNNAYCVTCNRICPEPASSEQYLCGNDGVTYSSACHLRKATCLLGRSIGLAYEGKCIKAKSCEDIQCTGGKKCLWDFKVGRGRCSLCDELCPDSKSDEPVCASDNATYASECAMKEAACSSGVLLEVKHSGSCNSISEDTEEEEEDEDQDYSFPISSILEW
Test [6] deals with Fibroblast growth factor 2 (Homo sapiens) (UniProt P09038). In words: basic fibroblast growth factor binding to printed compounds – biochemical, small-molecule microarray, 635/667 nm fluorescence, primary screen (AID 1133). To be noted: FGF2, fluorescence 635/667, higher = more signal.
Chain of Fibroblast growth factor 2 (Homo sapiens) (P09038 whole entry, looked up): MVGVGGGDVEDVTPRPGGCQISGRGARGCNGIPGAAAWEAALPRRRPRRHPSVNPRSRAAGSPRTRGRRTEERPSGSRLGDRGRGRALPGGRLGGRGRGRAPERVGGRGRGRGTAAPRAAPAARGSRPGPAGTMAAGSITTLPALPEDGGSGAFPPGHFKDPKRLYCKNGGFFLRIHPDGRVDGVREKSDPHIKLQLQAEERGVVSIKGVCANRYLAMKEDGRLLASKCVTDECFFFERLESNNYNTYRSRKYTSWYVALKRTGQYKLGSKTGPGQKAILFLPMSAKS
Test [7] can be described thus: JC-1 mitochondrial potential readout, lung cancer cells – cell-based, A549, JC-1 fluorescence, basal, 24 h, 100 nL, profiling panel (AID 1138).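 Further: A549 lung adenocarcinoma cells under basal conditions with no added stimulus; test concentration not given here.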 To be noted: higher = more signal.
Another test concerns Lefty1. The test can be described thus: Lefty1 protein binding to printed compounds – biochemical, small-molecule microarray, 635/667 nm fluorescence, primary screen (AID 1139). To be noted: fluorescence 635/667, higher = more signal.
Test [8] concerns wheat germ agglutinin (Triticum aestivum), Alexa647-labelled. The test can be described thus: Alexa647-WGA lectin binding to printed small molecules – biochemical, small-molecule microarray, 635/667 nm fluorescence, artefact control for SMM control-protein annotation, profiling panel (AID 1140).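 Further: score merges 667 nm feature emission with signal to noise over triplicate slides.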 To be noted: WGA-A647 binding, 635 nm fluorescence, higher = more signal.
Test [9] addresses Luciferin 4-monooxygenase (Photinus pyralis) (UniProt P08659). The test can be described thus: inhibition of purified Photinus pyralis luciferase – biochemical, luminescence, purified enzyme, 2006 set, primary screen (AID 1141).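 Further: cell-free assay with purified firefly luciferase at 100 ng per well in PBS; test concentration not given here.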 To be noted: purified firefly luciferase, SteadyGlo luminescence, 30 min; higher = more signal, called active from +8 up or from −8 down.
For test [10], the system named is Wnt5a (protein binding on small-molecule microarray). The test can be described thus: small molecules binding Wnt5a protein – biophysical, small-molecule microarray, 635/667 nm fluorescence, primary screen (AID 1142).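 Further: fluorescence read at 667 nm with signal to noise per printed feature.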 To be noted: 635 nm fluorescence, higher = more signal.
Test [11] can be described thus: ATP-based viability of Huh7 replicon cells – cell-based, CellTiter-Glo luminescence, basal, 48 h, cytotoxicity control for HCV replication inhibitor project, primary screen (AID 1143).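 Further: Huh7 hepatoma cells carrying a hepatitis C replication reporter with no stimulus; test concentration not given here.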 To be noted: higher = more signal, called active from +8 up or from −8 down. For orientation: In antiviral work, replicon cells carry a viral genome segment that copies itself.
A short description of test [12]: Pseudomonas biofilm growth suppression – PAO1 strain, BacTiter-Glo luminescence, LB-PBS, primary screen (AID 1144). To be noted: P. aeruginosa PAO1 biofilm, 12 h, higher = more signal.
The nature of test [13]: basal CRE-LacZ reporter activity in PC12 – cell-based, unstimulated, primary screen (AID 1145). To be noted: no forskolin, luminescence, 4.5 h, higher = more signal, called active from +8 up or from −8 down.
Test [14] is described as follows: forskolin-driven CRE-LacZ activity in PC12 – cell-based, CRE-LacZ reporter, forskolin-stimulated, primary screen (AID 1146).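 Further: PC12 cells with 6xCRE LacZ reporter stimulated by forskolin 10 µM; beta-galactosidase reporter signal reflecting CREB driven transcription.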 To be noted: luminescence, 4.5 h, higher = more signal, called active from +8 up or from −8 down.
In test [15] the target is Streptavidin (Streptomyces avidinii) (UniProt P22629). In words: compounds binding control protein streptavidin – biophysical, small-molecule microarray, 635/667 nm fluorescence, artefact control for SMM compound annotation, primary screen (AID 1147).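 Further: signal reflects streptavidin binding to arrayed compounds as a control protein.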 To be noted: higher = more signal.
Chain of Streptavidin (Streptomyces avidinii) (P22629 whole entry, looked up): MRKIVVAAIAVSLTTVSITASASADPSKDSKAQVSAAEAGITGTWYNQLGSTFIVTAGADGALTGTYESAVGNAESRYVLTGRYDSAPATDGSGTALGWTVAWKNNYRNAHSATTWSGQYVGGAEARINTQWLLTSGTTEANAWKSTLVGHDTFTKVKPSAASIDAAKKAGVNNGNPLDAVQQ
The nature of test [16]: probe aInhba binding on compound microarray – biochemical, small-molecule microarray, 635/667 nm fluorescence, primary screen (AID 1148).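 Further: score merges 667nm spot fluorescence with signal-to-noise for antibody binding to printed compounds.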 To be noted: higher = more signal.
Test [17] has as its target Torsin-1A (Homo sapiens) (UniProt O14656). The test can be described thus: TOR1A wild-type binding on microarray – cell lysate, small-molecule microarray, lysate, 635/667 nm, primary screen (AID 1149). To be noted: COS7 hTOR1A-WT lysate, 635 nm fluorescence, higher = more signal.
Test [18] shares this target. In words: torsin A mutant lysate binding on microarrays – cell lysate, small-molecule microarray, COS7 lysate, 635/667 nm fluorescence, primary screen (AID 1150).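 Further: score pools 667 nm emission and signal to noise measuring lysate protein binding.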 To be noted: COS7 hTOR1A mutant lysate, 635 nm fluorescence, higher = more signal.
Test [19] has as its system Sonic hedgehog protein (Shh). The test can be described thus: Sonic hedgehog microarray binding compounds – biochemical, small-molecule microarray, 635/667 nm fluorescence, primary screen (AID 1151).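 Further: Shh protein binding to compounds spotted on small-molecule microarray slides; score combines spot fluorescence intensity with signal-to-noise across triplicate slides.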 To be noted: 635 nm fluorescence, higher = more signal.

Molecules are shown by their SMILES. Calls of active or inactive are those of the source. Unless noted, how the calls were made is not given here.

Chain of Luciferin 4-monooxygenase (Photinus pyralis) (P08659 whole entry, looked up): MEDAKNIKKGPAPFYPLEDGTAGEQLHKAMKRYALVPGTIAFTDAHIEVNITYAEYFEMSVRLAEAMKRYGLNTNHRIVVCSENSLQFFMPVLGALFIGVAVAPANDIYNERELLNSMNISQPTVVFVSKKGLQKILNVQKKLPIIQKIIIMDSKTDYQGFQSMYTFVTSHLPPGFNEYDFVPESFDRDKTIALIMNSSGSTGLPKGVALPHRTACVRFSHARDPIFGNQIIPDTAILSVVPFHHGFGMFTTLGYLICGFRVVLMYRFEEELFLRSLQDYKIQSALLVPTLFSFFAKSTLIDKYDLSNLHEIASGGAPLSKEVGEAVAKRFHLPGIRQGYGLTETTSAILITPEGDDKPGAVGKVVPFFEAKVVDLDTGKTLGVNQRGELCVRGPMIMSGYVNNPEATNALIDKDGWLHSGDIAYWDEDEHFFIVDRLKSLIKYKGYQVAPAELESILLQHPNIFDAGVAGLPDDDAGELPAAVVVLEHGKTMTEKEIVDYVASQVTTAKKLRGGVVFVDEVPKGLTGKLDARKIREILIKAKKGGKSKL
Chain of Torsin-1A (Homo sapiens) (O14656 whole entry, looked up): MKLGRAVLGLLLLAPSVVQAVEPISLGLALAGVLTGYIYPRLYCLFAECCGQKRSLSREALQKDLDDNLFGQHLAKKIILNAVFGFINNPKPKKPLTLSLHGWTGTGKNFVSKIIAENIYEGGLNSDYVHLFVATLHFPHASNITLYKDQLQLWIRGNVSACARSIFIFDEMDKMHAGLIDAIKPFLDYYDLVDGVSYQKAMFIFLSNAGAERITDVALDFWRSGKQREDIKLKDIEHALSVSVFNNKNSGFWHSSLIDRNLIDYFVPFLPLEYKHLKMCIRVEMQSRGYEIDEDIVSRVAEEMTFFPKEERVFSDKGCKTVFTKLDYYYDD

On to `C[N+](C)(C)CCCC[C@@H]1NC(=O)[C@H]2C[C@@H](C(=O)NCCCCCCN)[C@@H](c3ccc(O)cc3)N2C1=O`, for which the composite z-score in test [1] stood at 3.15; in [2] it was 1.13; in test [3], 0.145; in test [4], 0.973; in test [5], 0.835; in test [6] it was 0.299. Moreover, the composite z-score was -0.046 in the test with Lefty1; 1.17 in test [8]; 0.408 in test [10]; 0.859 in [15]; 0.108 in test [16]; 0.774 with Torsin-1A (Homo sapiens) [17]. In addition, the results for the composite z-score (with Torsin-1A (Homo sapiens) [18]; in [19]) were 0.545 and -0.117, respectively. For the same compound, the z-score in test [7] was 0.792; in test [9], -0.932 (inactive); in [11], -0.548 (inactive); in [12] it was 1.09 (inactive); in test [13], -0.528 (inactive); in test [14], -1.1 (inactive).

For the compound `COCC1=C2[C@@H](CCc3ccccc3)OB(O)C[C@@H]2[C@@H]2C(=O)C=CC(=O)[C@@H]2C1`, the composite z-score amounted to 1.39 in test [1]; 0.736 in [2]; 0.238 in test [3]; 0.0217 in [4]; 0.648 in test [5]; 0.519 in test [6]. The composite z-score with Lefty1 was found to be 0.654; in [8], 0.982; in test [10], 0.0021; in [15] it was 0.55; in test [16], 0.0212; with Torsin-1A (Homo sapiens) [17], 0.246. For the same compound, the composite z-score with Torsin-1A (Homo sapiens) [18] stood at 0.292; in test [19], 0.963. The z-score in test [7] is -1.23; in [9] it was -3.14 (inactive); in [11], -1.9 (inactive); in test [12] it was 0.353 (inactive); in test [13], 19.2 (active); in [14], 22.8 (active).

Consider `CCCCO[C@H]1C[C@H]2C(I)=C[C@@H]1C(=O)[C@]21CO1`, for which the composite z-score in test [1] was 1.74; in [2] it was -0.522; in test [3], 0.047; in test [4], -0.886; in [5] it was 0.145; in test [6] it was 0.129. Besides, the composite z-score in the test with Lefty1 is 0.351; in test [8], -0.164; in test [10], -0.0784; in test [15], -0.258; in test [16], -0.161; with Torsin-1A (Homo sapiens) [17], -0.336. The composite z-score with Torsin-1A (Homo sapiens) [18] is -0.145; in test [19], 0.816. The z-score is 0.258 in [7]; 0.274 (inactive) in test [9]; -0.232 (inactive) in test [11]; 0.0666 (inactive) in test [12]; 0.496 (inactive) in test [13]; 0.672 (inactive) in test [14].

For the compound `CC(C)N1CC=CC23O[C@@H]4C=CCOC(=O)[C@@H]4[C@H]2C(=O)N(CCCO)[C@@H]3C1=O` (stereo not given in full), the composite z-score is 1.59 in test [1]; 0.672 in test [2]; 1.01 in test [3]; -1.14 in [4]; -0.0511 in test [5]; -0.849 in test [6]. Besides, the composite z-score in the test with Lefty1 was -0.133; in [8], -0.17; in [10], -0.26; in [15], -0.941; in test [16] it was -0.182; in the test with Torsin-1A (Homo sapiens) [17], 1.12. Also, the composite z-score in the test with Torsin-1A (Homo sapiens) [18] is 0.874; in [19] it was -0.182. Further, the z-score was -0.384 in test [7]; -3.85 (inactive) in [9]; -5.24 (inactive) in test [11]; -2.47 (inactive) in [12]; -1.31 (inactive) in [13]; -0.931 (inactive) in test [14].

On to `O=C(NCC(F)(F)F)[C@@H]1c2ccccc2C(=O)N(Cc2ccc(OC(F)(F)F)cc2)[C@H]1c1ccc(CO)cc1`, for which the composite z-score in test [1] was 0.191; in test [2], -0.0826; in test [3], 0.518; in test [4], -0.344; in test [5], 1.02; in test [6], 0.45. The composite z-score in the test with Lefty1 was 0.713; in test [8] it was 0.444; in test [10], 0.119; in test [15], -0.176; in test [16], -0.0672; with Torsin-1A (Homo sapiens) [17], 0.176. In addition, the composite z-score was -0.0108 with Torsin-1A (Homo sapiens) [18] and 1.74 in [19]. In addition, the z-score is 0.845 in [7]; 1.36 (inactive) in test [9]; -2.41 (inactive) in test [11]; -0.652 (inactive) in test [12]; 0.531 (inactive) in test [13]; 0.118 (inactive) in test [14].
